In publication PMC5540273 (PLoS ONE, 2017):

Experiments:
Details in all cases: concentration: 1 μM, replicates: in singlicate; n = 1
[1] = tested on: EPHB4
[2] = tested on: EPHB6
[3] = tested on: ERBB2
[4] = tested on: ERBB3
[5] = tested on: ERBB4
[6] = tested on: T1, ERK1
T1 construct: gene MAPK3

[7] = tested on: T2, ERK2
T2 construct: gene MAPK1

[8] = tested on: T3, ERK3
T3 construct: gene MAPK6

[9] = tested on: T4, ERK4
T4 construct: gene MAPK4

[10] = tested on: T5, ERK5
T5 construct: gene MAPK7
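Further: KINOMEscan kinase panel screen.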

Structure (SMILES)	%Inh [1]	%Inh [2]	%Inh [3]	%Inh [4]	%Inh [5]	%Inh [6]	%Inh [7]	%Inh [8]	%Inh [9]	%Inh [10]
COc1ccc(Nc2nccc(NCCNC(=O)Nc3cc(C)ccc3C)n2)cc1 [GSK1379899]	8%	0%	1%	0%	0%	1%	0%	0%	0%	0%
COC(=O)C(Cc1ccccc1)NC(=O)NC1CCN(c2ccnc(Nc3ccc(F)cc3)n2)C1 (centres unmarked) [GSK1379714]	0%	72%	51%	28%	42%	14%	0%	0%	12%	0%
COC(=O)c1cccc(NC(=O)NC2CCN(c3ccnc(Nc4ccc(F)cc4)n3)C2)c1 (centres unmarked) [GSK1379725]	0%	0%	16%	0%	0%	0%	0%	0%	0%	0%
FC(F)(F)c1ccccc1-c1cc(-c2c[nH]nc2-c2ccccn2)ccn1 [GW679396]	0%	100%	8%	0%	0%	0%	0%	11%	21%	0%
COc1ccc(CSc2nnc(-c3ccc4nccn4c3)o2)cc1C(F)(F)F	16%	0%	0%	9%	0%	0%	0%	18%	0%	1%
CCn1c(-c2c(N)noc2C)nc2cnccc21 [SB-737856]	54%	0%	31%	0%	0%	0%	9%	100%	16%	0%
Cn1cncc1C(=O)NC1CCN(c2ccnc(Nc3ccc(F)cc3)n2)C1 (centres unmarked) [GSK1379717]	14%	15%	0%	0%	5%	0%	0%	0%	0%	0%
Cn1cncc1-c1cc2c(Nc3ccc(OCc4ccccc4)cc3)ncnc2cn1 [GW281179]	17%	21%	99.6%	75%	70%	0%	0%	0%	0%	0%
CN1c2ccc(-c3ccc(C(N)=O)cc3)cc2-c2[nH]ncc2S1(=O)=O	18%	23%	12%	14%	14%	0%	4%	0%	0%	0%
COc1ccc(Nc2nccc(-c3ccc(NC(=O)c4cc5cc(F)ccc5[nH]4)cc3)n2)cc1 [GSK1229496]	16%	6%	38%	13%	6%	0%	0%	0%	0%	0%
O=c1cc(N2CCOCC2)nc2n(Cc3ccccc3F)ccn12 [GSK2297428]	3%	11%	0%	0%	0%	0%	0%	0%	19%	0%
COc1nccc(-c2c(-c3ccc(F)cc3)ncn2CCCN2CCOCC2)n1 [SB-282852]	0%	17%	40%	46%	4%	0%	0%	0%	0%	0%
CC(=O)c1c(C)c2cnc(Nc3ccn(C)n3)nc2n(C2CCCC2)c1=O	0%	6%	0%	0%	0%	0%	0%	15%	17%	9%
Cl.Cl.Cl.N#Cc1ccc(CCNc2nccc(-c3cccc(CN4CCNCC4)c3)n2)cc1 [GSK2137462]	16%	1%	0%	0%	0%	0%	0%	31%	4%	0%
COc1cccc(NC(=O)Nc2ccc(C)c(-c3ccc(C(=O)Nc4ccncc4)cc3)c2)c1 [GSK1398474]	8%	26%	0%	0%	25%	7%	0%	7%	1%	0%
CNCc1ccc2nc(NC(=O)c3ccc(C(C)(C)C)cc3)cn2c1	1%	6%	17%	31%	9%	1%	0%	0%	0%	6%
COc1ccc(Nc2nccc(N3CCC(NC(=O)C(C)c4ccc(Cl)cc4)CC3)n2)cc1 (centres unmarked) [GSK1379812]	0%	100%	19%	19%	0%	0%	4%	2%	0%	0%
COc1ccc(CSc2nnc(-c3ccc4c(c3)CCO4)o2)cc1	13%	0%	18%	0%	0%	0%	0%	0%	0%	6%
O=C(Nc1n[nH]c2nc(-c3ccco3)c(Br)cc12)C1CCN(Cc2ccccc2)C1.O=C(O)[C@H](O)[C@@H](O)C(=O)O (centres unmarked) [SB-742034]	0%	34%	0%	0%	13%	8%	1%	0%	0%	0%
CC(C)c1ccc(O)cc1Nc1ccnc2ccc(C(F)(F)F)cc12 [GW482059]	0%	0%	10%	0%	0%	0%	0%	0%	0%	0%
CNC(=O)c1ccc(C)c(-n2c(C)cc(OCc3ccc(F)cc3F)c(Br)c2=O)c1	0%	0%	0%	0%	13%	0%	0%	0%	0%	0%

Structure (SMILES)	%Inh [1]	%Inh [2]	%Inh [3]	%Inh [4]	%Inh [5]	%Inh [6]	%Inh [7]	%Inh [8]	%Inh [9]	%Inh [10]
Fc1ccc(-c2nc[nH]c2-c2ccncc2)cc1 [SB-217360]	0%	3%	41%	5%	10%	2%	0%	0%	12%	0%
COC(=O)c1cccc(NC(=O)NC2CCN(c3ccnc(Nc4ccc(OC)cc4)n3)C2)c1 (centres unmarked) [GSK1379746]	19%	37%	65%	24%	23%	0%	0%	5%	2%	6%
CCc1ccc(-c2ccc3c(c2)-c2n[nH]cc2S(=O)(=O)N3C)cc1	8%	0%	40%	15%	0%	0%	7%	0%	0%	5%
COc1cccc(CNC(=O)NC2CCN(c3ccnc(Nc4ccc(F)cc4)n3)C2)c1 (centres unmarked) [GSK1379723]	2%	15%	2%	0%	22%	0%	0%	10%	0%	0%
CC(C)c1cc(-c2ccc3c(N)n[nH]c3c2)nc(N)n1 [GSK2250882]	18%	4%	25%	0%	0%	1%	0%	0%	26%	0%
Cc1ccc(NC(=O)Nc2ccc(Cl)cc2)cc1-c1ccc(C(=O)Nc2ccncc2)cc1 [GSK1398472]	23%	2%	25%	0%	0%	0%	0%	15%	3%	0%
Cc1c(Cn2c(C)c(C)n3c(=O)cc(N4CCOCC4)nc23)cccc1C(F)(F)F [GSK2328680]	14%	0%	0%	16%	4%	0%	0%	8%	0%	0%
Cc1c(Cn2c3ccccc3n3c(=O)cc(N4CCOCC4)nc23)cccc1C(F)(F)F [GSK2306394]	0%	0%	0%	0%	60%	36%	0%	0%	100%	0%
NS(=O)(=O)c1cccc(N/C=C2\C(=O)Nc3ccc(S(=O)(=O)Cc4c(Cl)cccc4Cl)cc32)c1 [GSK398099]	15%	44%	0%	0%	37%	0%	0%	24%	48%	0%
COc1ccc2cc(-c3nc(-c4ccccc4C(C)C)[nH]c3-c3ccncc3)ccc2c1 [SB-660566]	6%	0%	5%	0%	52%	0%	0%	0%	15%	0%
Cc1ccc(NC(=O)Nc2ccccc2F)cc1-c1ccc(C(=O)Nc2ccncc2)cc1 [GSK1398477]	21%	20%	8%	0%	0%	8%	9%	11%	20%	0%
COC(=O)C(NC(=O)NC1CCN(c2ccnc(Nc3ccc(F)cc3)n2)C1)c1ccccc1 (centres unmarked) [GSK1379712]	6%	92%	20%	0%	0%	2%	0%	0%	24%	13%
O=C1NC(=O)C(c2ccc(Cl)cc2)=C1Nc1ccc(O)cc1 [SB-340867]	0%	0%	0%	0%	26%	0%	0%	0%	0%	0%
Nc1cccc(-c2ccc3c(N)n[nH]c3c2)n1 [GSK2192730]	5%	0%	0%	0%	0%	0%	0%	0%	35%	8%
CC(=O)c1c(C)c2cnc(Nc3ccc(N4CCNCC4)cn3)nc2n(C2CCCC2)c1=O	23%	17%	9%	0%	0%	0%	0%	89%	25%	0%
O=C(Nc1n[nH]c2nc(-c3cccs3)c(Br)cc12)C1CCCC1 [SB-743341]	22%	22%	0%	3%	0%	0%	10%	9%	0%	0%
Cc1ccc(NC(=O)Nc2ccc(Cl)c(C(F)(F)F)c2)cc1-c1ccc(C(=O)Nc2ccncc2)cc1 [GSK1398470]	12%	18%	0%	0%	6%	15%	12%	10%	10%	0%
Fc1ccc(-c2nn3cccc(F)c3c2-c2ccncc2)cc1 [GW475620]	10%	0%	39%	0%	30%	21%	10%	0%	4%	0%
Cn1cnc2c(N)ncnc21 [SKF-97623]	52%	0%	35%	0%	39%	77%	0%	0%	0%	0%
CS(=O)(=O)Cc1ccc(Nc2nccc(-c3c(-c4cccc(NC(=O)C5CCCCC5)c4)nn4ncccc34)n2)cc1 [GSK350559]	0%	42%	25%	22%	74%	2%	0%	0%	3%	0%
